Screening results from PubChem.
Abeta yeast res = restores growth of yeast expressing A-beta42 peptide; yeast expressing A-beta42, growth rescue, OD600, 48 h; response scale: 0% DMSO, 100% iron-clioquinol control; 410,000 tested, 0.063% active; Potency, µM (highest dose often 46.1 µM), most hits filed as activators; note: nearly all actives have a fitted effect of over 55% in size
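Yeast A-beta toxicity model in growth medium with pinned compounds, 48 h at 30 C; growth read as absorbance at 600 nm. Normalized to FeCl3/clioquinol equimolar mix (positive) and DMSO (negative).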
aSyn yeast inh = alpha-synuclein toxicity inhibition in yeast; Yeast expressing alpha-synuclein, growth rescue, BacTiter-Glo, 24 h; Potency, µM (series often up to 46.1 µM), without a hit: at the highest dose growth rescue (activation), hits mostly activators; 370,000 tested, 0.14% active; AID 652106; note: % of control where 0% means no effect; nearly all actives have a fitted effect of over 65% in size
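Readout is rescue of growth in alpha-synuclein-expressing yeast, so inhibitors of toxicity appear as activators. Growth after 24 hr at 30 deg C in galactose medium is quantified by luminescence.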
TDP43 rescue = rescues yeast growth from TDP-43 toxicity; 410,000 tested, 1.8% active; Potency, µM (series often up to 46.1 µM), for the others: at the top dose growth rescue (activation), most hits filed as activators; TDP-43 expressing yeast growth rescue, BacTiter-Glo, 24 h; AID 652104; note: % of control where 0% means no effect; nearly all actives have a fitted effect of over 50% in size
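Yeast cells expressing TDP-43 under galactose induction are exposed to compounds for 24 hr at 30 deg C. BacTiter-Glo luminescence measures growth, so protective compounds score as activators.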
FUS yeast rescue = rescues growth of FUS-expressing yeast; Potency, µM (titrated, usually from 76.6 µM), hits mostly activators; 390,000 tested, 0.24% active; S. cerevisiae FUS-expressing, growth rescue, OD600, 24 h;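 note: plate controls were DMSO vehicle for no effect and reference control for full effect; nearly all actives have a fitted effect of over 55% in size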
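Restored growth of FUS-toxic S. cerevisiae, read as 600 nm absorbance after 24 h at 30C in galactose medium (starting OD 0.005). Controls CP55940 and DMSO.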
Starred values were filed as active, the others as inactive; [ ] = another dose, or the depositor's remark. Hits are enriched below; roughly 2.1% of the tested compounds scored in any of these assays. Calls come from the whole dose curve; as a rule, active = well fitted curve in the direction sought with a large enough effect; inconclusive = small, poorly fitted or top-dose-only effect, or another doubt; inactive = no such curve, though single readings can be large; an effect the other way counts as inactive or inconclusive. Potency is the fitted concentration of half-maximal effect.

Screening CCn1cc(C(=O)N2CCN(c3ccc(F)cc3)CC2)c(=O)c2ccc(C)nc21 returned FUS yeast rescue inactive.
CNc1cncc(-c2ccc(OC)c(OC)c2)n1 was read as Abeta yeast res inactive, aSyn yeast inh 7.9µM*, TDP43 rescue -47% and FUS yeast rescue inactive.
CC(Oc1ccccc1)C(=O)Nc1nnc(S(=O)(=O)N2CCCCCC2)s1 (stereo not drawn) was read as Abeta yeast res inactive, aSyn yeast inh -21%, TDP43 rescue 20µM* and FUS yeast rescue inactive.
`Cc1csc2ncc(C(=O)NCc3ccc4c(c3)OCO4)c(=O)n12` gave Abeta yeast res inactive, aSyn yeast inh 0%, TDP43 rescue 10µM* and FUS yeast rescue inactive.
Screening Nc1c(Nc2ccccc2)c2ccccc2oc1=O returned Abeta yeast res inactive, aSyn yeast inh 18µM*, TDP43 rescue inconclusive and FUS yeast rescue inactive.
Screening Cc1nc(-c2ccc(C)c(N3CCN(C(=O)Nc4ccc(Br)cc4)CC3)c2)no1 returned Abeta yeast res inactive, aSyn yeast inh 0%, TDP43 rescue inconclusive and FUS yeast rescue inactive.
For COc1cc(C(O)c2nc(-c3ccc(N(C)C)cc3)cs2)ccc1F (stereo not drawn) the results were Abeta yeast res inactive, aSyn yeast inh 5%, TDP43 rescue 3% and FUS yeast rescue inactive.
`CCC(Sc1nnc(-c2ccc(OC)c(OC)c2)c(-c2ccc(OC)c(OC)c2)n1)C(=O)NC1CCCC1` (stereo not drawn) gave Abeta yeast res inactive, TDP43 rescue 5% and FUS yeast rescue inconclusive.
`O=C(CSc1nc2c([nH]c3ccccc32)c(=O)n1-c1ccc(Cl)cc1)NCC1CCCO1` (stereo not drawn) gave Abeta yeast res inactive, aSyn yeast inh 2%, TDP43 rescue 13% and FUS yeast rescue inactive.
`Cc1ccc(C)c(NC(=S)NCCSc2ccc(Cl)cc2)c1` gave Abeta yeast res inactive, aSyn yeast inh -5% and TDP43 rescue 21%.
Cc1cc(C)n(-c2cc(C(C)(C)C)nc3c(-c4ccc(Cl)cc4)cnn23)n1 was read as Abeta yeast res inactive, aSyn yeast inh -7%, TDP43 rescue -23% and FUS yeast rescue inactive.
Screening Cc1ccccc1CCNC(=O)c1ccc2c(c1)nc1n2CCC(C)C1 (stereo not drawn) returned Abeta yeast res inactive, TDP43 rescue 2% and FUS yeast rescue inactive.
Screening Cc1cccc(Oc2cnn(C(C)(C)C)c(=O)c2Cl)c1 returned Abeta yeast res inactive, aSyn yeast inh 10%, TDP43 rescue 10µM* and FUS yeast rescue inactive.
Screening COc1ccccc1NS(=O)(=O)c1cn(C)c(C)n1 returned Abeta yeast res inactive, aSyn yeast inh 1%, TDP43 rescue -21% and FUS yeast rescue inactive.
`Cc1c(NC(=S)NC(=O)C(C)(C)C)cccc1[N+](=O)[O-]` gave Abeta yeast res inactive, aSyn yeast inh 1%, TDP43 rescue 14µM* and FUS yeast rescue inactive.
`COc1ccc(OCC(=O)Nc2cc(-c3ccccc3F)nn2-c2ccccc2)cc1` gave Abeta yeast res inactive, TDP43 rescue 10% and FUS yeast rescue inactive.
Screening CCOC(=O)C1=C(N)N2C(=O)C(C)SC2=C(C(=O)OC)C1c1cccc(OC)c1 (stereo not drawn) returned Abeta yeast res inactive, aSyn yeast inh 1%, TDP43 rescue 20µM* and FUS yeast rescue inactive.
`Cc1ccc(C2=C(c3ccc([N+](=O)[O-])cc3)C(=O)OC2)cc1C` gave Abeta yeast res inactive, aSyn yeast inh -4%, TDP43 rescue 13µM* and FUS yeast rescue inactive.
`Cc1cc(C)nc(NS(=O)(=O)c2ccc(NC(=O)COc3ccc(C(C)(C)C)cc3)cc2)n1` gave Abeta yeast res inactive, TDP43 rescue 0% and FUS yeast rescue 28µM*.
COc1cc([C@H]2OC[C@H]3[C@@H]2CO[C@H]3c2ccc(O)c(OC)c2)ccc1O was read as Abeta yeast res inactive, aSyn yeast inh 1%, TDP43 rescue 20% and FUS yeast rescue inactive.
Screening COc1ccc2c(c1)CC/C2=N\OC(=O)c1ccccc1C returned Abeta yeast res inactive, aSyn yeast inh -21%, TDP43 rescue inconclusive and FUS yeast rescue inactive.
COC(=O)[C@@]12CCCCC3=C1N(CCC3)C(=O)[C@H]2CC(=O)NCC1CCCCC1 was read as FUS yeast rescue inactive.
For O=C(Nc1ccc(F)cc1)c1ccc(Cn2nc(N3CCN(c4ccccc4)CC3)ccc2=O)o1 the results were Abeta yeast res inactive, TDP43 rescue 22µM* and FUS yeast rescue inconclusive.
`Fc1cccc(Cc2c(-c3ccccc3)nc3c4ccccc4ccn23)c1` gave Abeta yeast res inactive, aSyn yeast inh -5%, TDP43 rescue 14µM* and FUS yeast rescue inactive.
`COc1ccc(NC(=O)N(C)C[C@H]2Oc3ccc(NC(=O)Nc4ccc(C(F)(F)F)cc4)cc3C(=O)N([C@H](C)CO)C[C@@H]2C)cc1` gave Abeta yeast res inactive, aSyn yeast inh -1%, TDP43 rescue 25% and FUS yeast rescue 35µM*.
`COc1ccc(CC(=O)Nc2c(C(N)=O)oc3ccccc23)cc1OC` gave Abeta yeast res inactive, aSyn yeast inh 6%, TDP43 rescue -5% and FUS yeast rescue inactive.
Screening CCc1c(C)sc2c1CCN(Cc1ccccc1)C2c1ccccc1 (stereo not drawn) returned Abeta yeast res inactive, TDP43 rescue -16% and FUS yeast rescue inactive.
For CCC(C)[C@@H](NC(=O)OC(C)(C)C)c1nnc(S(=O)(=O)Cc2cccc(C)c2)o1 (stereo partly drawn) the results were Abeta yeast res inactive, aSyn yeast inh 7%, TDP43 rescue 7.9µM* and FUS yeast rescue inactive.
Screening COc1ccc(-c2csc(CCn3nc(C)cc3C)n2)cc1 returned Abeta yeast res inactive, aSyn yeast inh -7%, TDP43 rescue 18µM* and FUS yeast rescue inactive.
`CCOc1ccccc1-c1nc(SCC(=O)c2ccc(OC)c(Br)c2)n[nH]1` gave Abeta yeast res inactive, TDP43 rescue 9% and FUS yeast rescue inactive.
Screening CCC(=O)Nc1c(C(=O)Nc2ccc3c(c2)OCCO3)oc2ccccc12 returned Abeta yeast res inactive, aSyn yeast inh 6%, TDP43 rescue 11µM* and FUS yeast rescue inactive.
`COc1cccc(CNC(=O)Cc2ccc(NC(=O)N3CCCCc4ccccc43)cc2)c1OC` gave Abeta yeast res inactive, TDP43 rescue 11% and FUS yeast rescue inconclusive.
Screening O=C(c1cc(-c2cccs2)on1)N1CCN(c2ccc(F)cc2)CC1 returned Abeta yeast res inactive, aSyn yeast inh 7%, TDP43 rescue 4% and FUS yeast rescue inactive.
Screening COC(=O)[C@]1(CC(C)C)N[C@H](c2ccc(-c3ccc(F)cc3)c(OC)c2)[C@@H]2C(=O)N(C)C(=O)[C@@H]21 returned Abeta yeast res inactive, aSyn yeast inh -7%, TDP43 rescue 30% and FUS yeast rescue 28µM*.
`COc1ccc2c(c1)-c1nc(NC(=O)c3ccco3)sc1CC2` gave Abeta yeast res inactive, aSyn yeast inh -15% and TDP43 rescue inconclusive.
